tim23-1 inh – growth inhibitors of tim23-1 mutant yeast, primary screen, luminescence, uHTS; S. cerevisiae tim23-1 growth, BacTiter-Glo luminescence, 24 h; inhibition, % at 20 µM; 330,000 compounds, 1.3% hits; AID 463212, 2010;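 active = growth inhibition of the mutant yeast at or above 50%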;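 note: temperature-sensitive mutant grown at 25 °C; plate controls were DMSO-treated mutant yeast for no effect and medium wells lacking yeast for full effect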
PfHsp90 yeast 2 – growth inhibition of PfHsp90-expressing yeast, primary screen, antimalarial PfHsp90 inhibitor project, S. cerevisiae, BacTiter-Glo luminescence, single point, set 2; BacTiter-Glo ATP, 48 h; yeast lacking PDR1 and PDR3 efflux regulators; inhibition, % at 9.4 µM; 310,000 compounds, 0.32% hits;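 active = every replicate shows inhibition above about 80%, whatever the replicate mean, limit read from the data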;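 note: 0% = DMSO neutral controls and 100% = 20 µM radicicol positive controls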
NALP3 yeast inh – NALP3 inflammasome inhibitors in reconstituted yeast, primary screen, luminescence, uHTS; inhibition, % at 10 µM; AID 2825, 2010; Yeast reconstituted NLRP3/ASC/caspase-1, beta-gal luminescence, 24 h; 330,000 compounds, 0.39% hits;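 active = inhibition of 50% or more; inactive = inhibition below 50%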;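 note: plate controls were induced DMSO wells for no effect and uninduced yeast grown without galactose for full effect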
TIM10 inh – growth inhibitors of isogenic TIM10 control yeast, primary screen, counter-screen for tim10-1 yeast inhibitor project, luminescence, uHTS | S. cerevisiae TIM10 strain growth, BacTiter-Glo luminescence, 24 h | inhibition, % at 10 µM | 330,000 compounds, 1.4% hits;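 active = inhibition of 40% or more at the single tested concentration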;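 note: wild-type TIM10 isogenic control strain grown at permissive 25 °C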
tim10-1 inh – growth inhibitors of tim10-1 mutant yeast, primary screen, luminescence, uHTS. S. cerevisiae tim10-1 ts strain growth, BacTiter-Glo, 24 h. inhibition, % at 20 µM. 330,000 compounds, 2.2% hits. AID 463190, 2010;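 active = inhibition of at least 40%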;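 note: mutant grown at 25 °C; 0% = DMSO wells with yeast and 100% = wells holding no yeast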
SKKanGAS inh – S. pyogenes SKKanGAS growth inhibitors in kanamycin, primary screen, streptokinase expression inhibitor project, SKKanGAS strain, BacTiter-Glo luminescence; 6 h; inhibition, % at 7.5 µM; 300,000 compounds, 1.3% hits; AID 1662, 2009;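 active = mean replicate score, as percent of positive control median, at least 50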;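 note: strain carries kanamycin resistance gene driven by streptokinase promoter and grows in 40 µg/ml kanamycin; loss of luminescence reflects streptokinase promoter inhibition or plain growth inhibition; 0% = median of DMSO wells and 100% = positive control at its reference dose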
tim10-1 conf – growth inhibitors of tim10-1 mutant yeast, confirmation, single concentration, luminescence, S. cerevisiae | AID 463213, 2010 | S. cerevisiae tim10-1 ts strain growth, BacTiter-Glo, 24 h | inhibition, % at 20 µM | shares compounds with tim10-1 inh | 7,400 compounds, 56% hits;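 active = inhibition of yeast growth at or above a set limit in either of two repeat tests at 20 µM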;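 note: tim10-1 mutant grown at permissive 25 °C to find synthetic lethal compounds; 0% = DMSO yeast wells and 100% = medium wells without yeast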
An asterisk follows results filed as active; i = inactive; u = inconclusive; x = no result given. Compounds with a hit are over-represented: about 4.6% of the library has one in this group of screens.

SMILES	tim23-1 inh	PfHsp90 yeast 2	NALP3 yeast inh	TIM10 inh	tim10-1 inh	SKKanGAS inh	tim10-1 conf
Cc1ccc(-c2csc(C3C(N)=NC(S)=C(C#N)C34CCCCC4)n2)cc1 (configuration not stated)	33	x	13	33	45*	4	19
COc1ccc(C2C=C(C34CC5CC(CC(C5)C3)C4)NC(=S)N2)cc1 (configuration not stated)	35	-9	13	22	43*	12	30
O=C1N=C(N2CCOCC2)S/C1=C/c1ccc(-c2ccccc2Cl)o1	1	-16	11	23	24	14	x
CCOC(=O)C1(Cc2cccc(OC)c2)CCCN(C(=O)CCN2CCCO2)C1 (configuration not stated)	3	14	12	-5	6	0	x
Cc1nn2c(c1-c1ccc(Cl)cc1)N=C(c1ccco1)CC2c1ccccc1 (configuration not stated)	38	-11	4	39	42*	18	34*
COc1ccc2c(c1)CCc1c(C(=O)N3CCOCC3)noc1-2	7	2	10	-10	8	-5	x
COc1ccc(C(C(=O)NC2CCCC2)N(CC2CCCO2)C(=O)Cc2cccs2)cc1OC (configuration not stated)	4	-2	7	19	16	-9	x
COc1cc(C(=O)NCc2ccc(S(N)(=O)=O)cc2)ccc1OCC(=O)N1CCOCC1	-7	0	9	-5	-14	x	x
O=C(c1cc(C2CC2)nc2ccccc12)N1N=C(C(F)F)CC1(O)C(F)F (configuration not stated)	10	x	8	6	11	-4	x
Cc1nc(SC2CC(=O)N(c3ccccc3)C2=O)n[nH]1 (configuration not stated)	13	7	13	8	26	0	x
C/C(=N\NC(=O)COc1ccc(C(C)(C)C)cc1)c1ccc2c(c1)OCCO2	25	-9	3	16	41*	-1	20
CC(C)(C)C(=O)C(Cc1ccccc1Cl)n1cncn1 (configuration not stated)	i	u	0	-40	-16	10	x
CC(C)CC(c1nnnn1Cc1cccs1)N1CCN(c2nc3ccccc3s2)CC1 (configuration not stated)	1	33	-3	28	30	32	x
CCOc1ccc(C(=O)NCC(c2ccco2)N2CCOCC2)cc1 (configuration not stated)	3	x	16	9	2	3	x
CC(=O)Oc1ccc2c(=O)c(-c3ccccc3)coc2c1	35	-10	30	22	42*	6	32*
O=C1[C@H]2[C@@H](C(=O)N1c1cc(Cl)cc(Cl)c1)[C@]1(C(=O)Nc3ccccc31)N1CCC[C@@H]21	31	13	14	13	45*	-6	26
O=C(NC(=S)Nc1ccccc1O)c1ccc(Cl)cc1Cl	43	-2	4	12	43*	6	27
Cc1ccccc1C1CC(=O)c2ccccc2C1C (configuration not stated)	x	22	x	x	x	x	x
COc1cccc(C(=O)CSc2nnnn2C2CCCCC2)c1	46	-25	18	11	44*	0	37*
S=C(Nc1ccc(Cl)cc1)NC1CCCCC1	23	1	42	3	7	-14	x
CCN(c1ccc(C)cc1C)S(=O)(=O)c1nnc(NC(=O)C(C)(C)C)s1	15	-54	9	7	14	13	x
CCOC(=O)c1ccc(N2C(=O)CC(C(=O)OC)=C2C)cc1	11	26	10	-6	54*	4	38*
Nc1nc2ccc(S(=O)(=O)N3CCCCC3)cc2s1	15	-22	17	2	40*	-1	20
CCOc1ccc(S(=O)(=O)N2CCN(c3ccccc3F)CC2)c2cccnc12	33	-4	13	22	45*	-3	25
FC(F)(F)c1ccc(N2CCOCC2)c(Nc2nc3ccccc3n3cnnc23)c1	-51	-55	-18	20	54*	13	59*
SMILES	tim23-1 inh	PfHsp90 yeast 2	NALP3 yeast inh	TIM10 inh	tim10-1 inh	SKKanGAS inh	tim10-1 conf
N/C(=N\OC(=O)C12CC3CC(CC(C3)C1)C2)c1ccncc1	36	x	4	28	45*	7	30
O=C(NCc1ccc2c(c1)OCO2)c1nc(S(=O)(=O)Cc2ccccc2F)ncc1Cl	36	-8	19	-21	-17	-18	x
CC(C)(C)OC(=O)N1CCC(Cc2cc(-c3cccc(Br)c3)no2)(C(=O)O)CC1	23	-35	2	9	5	9	x
Cc1ccc(OC(=O)c2ccc([N+](=O)[O-])cc2Cl)cn1	22	0	4	13	43*	-1	23
O=C(c1cc2ccccc2oc1=O)N(Cc1ccccc1)CC1CCCO1 (configuration not stated)	19	49	-6	17	13	4	x
CCOC(=O)C1CCCN(C2CC(=O)N(c3ccc(C(C)C)cc3)C2=O)C1 (configuration not stated)	25	44	18	23	42*	-8	30*
O=C(Nc1ncc2c(n1)-c1ccccc1CC2)c1ccc(Cl)cc1	46	x	30	25	47*	-3	37*
Cc1ccc(N=C(NO)c2nonc2N)c(C)c1	9	9	-7	4	25	-1	x
CN(CCc1ccccn1)S(=O)(=O)c1ccc(F)cc1	10	23	11	-1	-1	-6	x
CCN(CC)c1ncnc2c1nnn2C	x	-8	x	x	x	x	x
CC(C)(C)c1nc(-c2ccccc2)nc2c1OCCC2	12	2	-9	4	9	5	x
O=C(c1ccc(-c2nnc(-c3ccccc3)o2)cc1)N1CCCCCC1	6	8	16	11	45*	0	33*
CC(C)c1ccc(S(=O)(=O)N2CCN(CC(=O)Nc3ccc4c(c3)OCO4)CC2)cc1	35	-10	1	20	52*	x	40*
CCOC(=O)C1=C(CSc2nc(C)ccc2C#N)OC(N)=C(C#N)C1c1cccc(OC)c1OC (configuration not stated)	25	-13	24	39	45*	2	45*
COc1cc(/C=C2\C(=O)ON=C2c2ccc(Cl)cc2)ccc1O	39	x	-3	12	25	-3	x
NC(=O)NC(=O)COC(=O)c1ccc2c(c1)C(=O)N(Cc1ccccc1)C2=O	-12	-40	9	-8	-4	-5	x
COc1ccc(NC(=O)c2ccc(CNc3c(N4CCCC4)c(=O)c3=O)cc2)cc1Cl	0	-8	-7	9	6	4	x
Cc1ccc(OCCNC(=O)Cc2ccc(F)cc2)cc1	5	0	24	11	22	18	x
CC(=O)Oc1ccc2c(=O)oc(-c3ccccc3C)nc2c1	41	-13	22	20	44*	3	40*
O=C(/C=C/c1cccs1)c1cc(Br)ccc1OC(=O)N1CCOCC1	35	-14	20	37	56*	0	43*

Screening data (PubChem BioAssay)
